Assay results reported in PubChem BioAssay AID1159580 (chemical genetic matrix, 2015).
Where “and” joins values, the source holds several entries; their conditions need not be identical. Equal values may be shown once. In all, about 5,500 compounds went through this assay and about 2,000 (36%) were called active. Another 18% or so got no clear call; they are omitted. Rule as the data show it: active = normalized growth mostly below about 0.91 (no sharp cut-off); inconclusive = no clear call, values can overlap the other calls; inactive = mostly above about 0.92. Some of the results follow.

Assay: chemical genetic growth profiling, strain panel (AID 1159580);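 also: tested at 20 µM; growth read once vehicle control cultures reached saturation at 30 °C; 1 = growth at the plate median or of vehicle wells; lower values mean less growth of the strain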
Details: growth OD

Measured: normalized growth

CCC1C(=O)OCC1Cc1cncn1C (stereo unspecified)
inactive: S. cerevisiae deletion strains, locus YJR075W, strain HOC1, stronger effect = lower value 1.01 and 0.997 and 1.02 | S. cerevisiae deletion strains, locus YKL009W, strain mrt4, stronger effect = lower value 0.99 and 0.991 | S. cerevisiae deletion strains, locus YKL068W, stronger effect = lower value 1 and 0.995 | S. cerevisiae deletion strains, locus YKL085W, strain MDH1 (second series), stronger effect = lower value 1.01 and 1.04 | S. cerevisiae deletion strains, locus YKL085W, strain MDH1, stronger effect = lower value 1.01 and 1.04 | S. cerevisiae deletion strains, locus YKL160W, strain elf1, stronger effect = lower value 1.03 and 1.01 | S. cerevisiae deletion strains, locus YKL190W, strain CNB1, stronger effect = lower value 1.02 and 1.01 | S. cerevisiae deletion strains, locus YKR001C, strain vps1, stronger effect = lower value 1.01 | S. cerevisiae deletion strains, locus YKR026C, strain gcn3, stronger effect = lower value 1.02 and 0.993 | S. cerevisiae deletion strains, locus YKR091W, strain srl3, stronger effect = lower value 1.02 | S. cerevisiae deletion strains, locus YLL001W, strain dnm1, stronger effect = lower value 1.02 | S. cerevisiae deletion strains, locus YLL026W, stronger effect = lower value 1.01 and 1.02 | S. cerevisiae deletion strains, locus YLL041C, strain sdh2, stronger effect = lower value 1.01 and 1.02 | S. cerevisiae deletion strains, locus YLR027C, strain aat2, stronger effect = lower value 1.02 and 1.01 | S. cerevisiae deletion strains, locus YLR039C, strain RIC1, stronger effect = lower value 1.02 and 1.07 | S. cerevisiae deletion strains, locus YLR058C, strain SHM2, stronger effect = lower value 1.01 | S. cerevisiae deletion strains, locus YLR102C, strain apc9, stronger effect = lower value 1.01 and 0.998 | S. cerevisiae deletion strains, locus YLR113W, strain HOG1, stronger effect = lower value 0.972 | S. cerevisiae deletion strains, locus YLR221C, strain rsa3, stronger effect = lower value 1.02 and 1.01 | S. cerevisiae deletion strains, locus YLR258W, strain gsy2, stronger effect = lower value 1.02 and 1.01 | S. cerevisiae deletion strains, locus YLR262C, strain YPT6 (second series), stronger effect = lower value 1.04 and 1.05 | S. cerevisiae deletion strains, locus YLR262C, strain YPT6, stronger effect = lower value 1.04 and 1.1 | S. cerevisiae deletion strains, locus YLR268W, strain sec22, stronger effect = lower value 1.06 and 0.999 | S. cerevisiae deletion strains, locus YLR320W, strain mms22, stronger effect = lower value 1.03 and 1.02 | S. cerevisiae deletion strains, locus YLR330W, strain CHS5, stronger effect = lower value 1.01 | S. cerevisiae deletion strains, locus YLR342W, strain FKS1 (second series), stronger effect = lower value 0.996 and 1 | S. cerevisiae deletion strains, locus YLR342W, strain FKS1, stronger effect = lower value 1.02 | S. cerevisiae deletion strains, locus YLR357W, strain rsc2, stronger effect = lower value 0.988 and 0.997 | S. cerevisiae deletion strains, locus YLR370C, strain arc18, stronger effect = lower value 1.01 and 1.02 | S. cerevisiae deletion strains, locus YLR371W, strain rom2, stronger effect = lower value 1.01 and 0.995 | S. cerevisiae deletion strains, locus YLR384C, strain iki3, stronger effect = lower value 1.02 and 1.03 | S. cerevisiae deletion strains, locus YLR418C, strain cdc73, stronger effect = lower value 1.02 | S. cerevisiae deletion strains, locus YML016C, strain PPZ1, stronger effect = lower value 1.01 | S. cerevisiae deletion strains, locus YML032C, strain rad52, stronger effect = lower value 1.03 and 0.985 | S. cerevisiae deletion strains, locus YML120C, strain ndi1, stronger effect = lower value 1.02 and 1.03 | S. cerevisiae deletion strains, locus YML124C, strain tub3, stronger effect = lower value 1.01 and 0.994 | S. cerevisiae deletion strains, locus YMR058W, strain fet3, stronger effect = lower value 1.01 and 1.02 | S. cerevisiae deletion strains, locus YMR078C, strain ctf18, stronger effect = lower value 1.02 and 0.99 | S. cerevisiae deletion strains, locus YMR125W, strain sto1, stronger effect = lower value 1.02 | S. cerevisiae deletion strains, locus YMR129W, stronger effect = lower value 1.01 and 1.02 | S. cerevisiae deletion strains, locus YMR205C, strain PFK2, stronger effect = lower value 1.04 and 1.02 | S. cerevisiae deletion strains, locus YMR223W, strain ubp8, stronger effect = lower value 0.991 and 1 | S. cerevisiae deletion strains, locus YMR231W, strain pep5, stronger effect = lower value 1.02 and 1.01 | S. cerevisiae deletion strains, locus YMR263W, strain SAP30, stronger effect = lower value 1.01 and 0.995 and 1.02 | S. cerevisiae deletion strains, locus YMR307W, strain GAS1, stronger effect = lower value 0.989 and 1.01 and 0.99 | S. cerevisiae deletion strains, locus YNL067W, strain RPL9B, stronger effect = lower value 1.01 | S. cerevisiae deletion strains, locus YNL071W, strain lat1, stronger effect = lower value 1.01 and 1.02 | S. cerevisiae deletion strains, locus YNL128W, strain TEP1, stronger effect = lower value 1.01 | S. cerevisiae deletion strains, locus YNL153C, strain GIM3, stronger effect = lower value 1.02 and 0.971 | S. cerevisiae deletion strains, locus YNL175C, strain NOP13, stronger effect = lower value 1.01 and 0.972 | S. cerevisiae deletion strains, locus YNL183C, strain NPR1, stronger effect = lower value 0.95 | S. cerevisiae deletion strains, locus YNL197C, strain WHI3, stronger effect = lower value 1.01 and 0.989 | S. cerevisiae deletion strains, locus YNL209W, strain ssb2, stronger effect = lower value 1.02 | S. cerevisiae deletion strains, locus YNL224C, strain SQS1, stronger effect = lower value 1 and 0.989 | S. cerevisiae deletion strains, locus YNL233W, strain BNI4, stronger effect = lower value 1.01 and 1.02 | S. cerevisiae deletion strains, locus YNL248C, strain rpa49, stronger effect = lower value 1 and 1.01 | S. cerevisiae deletion strains, locus YNL250W, strain rad50, stronger effect = lower value 1.01 and 0.986 | S. cerevisiae deletion strains, locus YNL271C, strain bni1, stronger effect = lower value 1.01 | S. cerevisiae deletion strains, locus YNL298W, strain CLA4, stronger effect = lower value 1.01 and 0.999 | S. cerevisiae deletion strains, locus YNL307C, strain MCK1, stronger effect = lower value 1.02 and 1.01 | S. cerevisiae deletion strains, locus YNL322C, strain KRE1 (second series), stronger effect = lower value 1.02 | S. cerevisiae deletion strains, locus YNL322C, strain KRE1, stronger effect = lower value 1.01 | S. cerevisiae deletion strains, locus YNR049C, strain mso1, stronger effect = lower value 1.02 and 1.01 | S. cerevisiae deletion strains, locus YNR052C, strain pop2, stronger effect = lower value 1.01 and 0.997 | S. cerevisiae deletion strains, locus YOL006C, strain TOP1, stronger effect = lower value 1.1 and 1.08 | S. cerevisiae deletion strains, locus YOL012C, strain htz1 0.844 and 0.846 | S. cerevisiae deletion strains, locus YOL147C, strain pex11, stronger effect = lower value 1.02 and 0.99 | S. cerevisiae deletion strains, locus YOR001W, strain rrp6, stronger effect = lower value 0.998 and 1.02 | S. cerevisiae deletion strains, locus YOR061W, strain CKA2, stronger effect = lower value 1.01 and 1.02 | S. cerevisiae deletion strains, locus YOR069W, strain VPS5, stronger effect = lower value 1.01 | S. cerevisiae deletion strains, locus YOR070C, strain gyp1, stronger effect = lower value 1.02 | S. cerevisiae deletion strains, locus YOR080W, strain dia2, stronger effect = lower value 1.02 | S. cerevisiae deletion strains, locus YOR083W, strain WHI5 (second series), stronger effect = lower value 0.992 and 1 | S. cerevisiae deletion strains, locus YOR083W, strain WHI5, stronger effect = lower value 1.02 | S. cerevisiae deletion strains, locus YOR106W, strain vam3, stronger effect = lower value 1.02 | S. cerevisiae deletion strains, locus YOR136W, strain idh2, stronger effect = lower value 1.02 and 1 | S. cerevisiae deletion strains, locus YOR144C, strain elg1, stronger effect = lower value 1.02 and 0.993 | S. cerevisiae deletion strains, locus YOR184W, strain ser1, stronger effect = lower value 1.04 and 1.01 | S. cerevisiae deletion strains, locus YOR231W, strain MKK1, stronger effect = lower value 0.976 | S. cerevisiae deletion strains, locus YOR265W, strain rbl2, stronger effect = lower value 1.02 and 1.01 | S. cerevisiae deletion strains, locus YOR270C, strain vph1, stronger effect = lower value 1.02 and 1.07 | S. cerevisiae deletion strains, locus YOR290C, strain snf2, stronger effect = lower value 1.03 and 0.969 | S. cerevisiae deletion strains, locus YOR316C, strain cot1, stronger effect = lower value 1.02 and 0.999 | S. cerevisiae deletion strains, locus YPL051W, strain arl3, stronger effect = lower value 1.02 and 1.01 | S. cerevisiae deletion strains, locus YPL055C, strain LGE1, stronger effect = lower value 1.06 and 1 | S. cerevisiae deletion strains, locus YPL078C, strain atp4, stronger effect = lower value 1.02 and 1.01 | S. cerevisiae deletion strains, locus YPL106C, strain sse1, stronger effect = lower value 1.02 | S. cerevisiae deletion strains, locus YPL240C, strain hsp82, stronger effect = lower value 1.03 and 1.02 | S. cerevisiae deletion strains, locus YPL241C, strain CIN2, stronger effect = lower value 1.01 | S. cerevisiae deletion strains, locus YPL256C, strain CLN2, stronger effect = lower value 0.979 | S. cerevisiae deletion strains, locus YPR119W, strain clb2, stronger effect = lower value 1.01 and 0.99 | S. cerevisiae deletion strains, locus YPR141C, strain kar3, stronger effect = lower value 1.01 and 1 | S. cerevisiae deletion strains, locus YPR163C, strain tif3, stronger effect = lower value 1.03 and 0.994 | S. cerevisiae deletion strains, locus YPR167C, strain met16, stronger effect = lower value 1.02 and 0.995 | S. cerevisiae deletion strains, strain wtn01, stronger effect = lower value 1.03 and 0.997 | S. cerevisiae strains, strain wild type, stronger effect = lower value 1.01
